The text below walks through data of ChEMBL document CHEMBL1961873, “Compounds: GSK PKIS; Assays: Nanosyn kinase panel” (2012).

Assay [1] has as its target Serine/threonine-protein kinase MARK2 (Homo sapiens) (UniProt Q7KZI7). Conditions: at 1 µM.
Assay [2] has as its target PAS domain-containing serine/threonine-protein kinase (Homo sapiens) (UniProt Q96RG2). Conditions: at 0.1 µM.
Assay [3] has the same target. Conditions: at 1 µM.
Assay [4] deals with Phosphorylase b kinase gamma catalytic chain, skeletal muscle/heart isoform (Homo sapiens) (UniProt Q16816). The settings on record: at 0.1 µM.
Assay [5] has the same target. The settings on record: at 1 µM.
Assay [6] deals with T1, Phosphorylase b kinase gamma catalytic chain, liver/testis isoform (Homo sapiens) (UniProt P15735).
T1 sequence (whole entry): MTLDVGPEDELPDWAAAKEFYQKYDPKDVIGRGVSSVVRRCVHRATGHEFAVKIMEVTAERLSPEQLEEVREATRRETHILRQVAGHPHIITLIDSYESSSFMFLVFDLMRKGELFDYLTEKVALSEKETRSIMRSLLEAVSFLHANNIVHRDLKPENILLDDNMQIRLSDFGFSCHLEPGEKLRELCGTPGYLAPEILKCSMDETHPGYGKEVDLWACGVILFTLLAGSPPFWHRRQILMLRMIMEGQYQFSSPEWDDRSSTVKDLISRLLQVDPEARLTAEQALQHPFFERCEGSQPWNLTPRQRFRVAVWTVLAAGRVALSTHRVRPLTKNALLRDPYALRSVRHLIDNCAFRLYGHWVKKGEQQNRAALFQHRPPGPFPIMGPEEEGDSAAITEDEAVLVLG
Conditions: at 0.1 µM.

For assay [7], the target named is T1, Phosphorylase b kinase gamma catalytic chain, liver/testis isoform (Homo sapiens). The settings on record: at 1 µM.
Assay [8] concerns the target Serine/threonine-protein kinase pim-1 (Homo sapiens) (UniProt P11309). The settings on record: at 0.1 µM.
Assay [9] has the same target. Conditions: at 1 µM.
Assay [10] has as its target Serine/threonine-protein kinase pim-2 (Homo sapiens) (UniProt Q9P1W9). The settings on record: at 0.1 µM.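 Further: reported value is the mean percent inhibition of PIM2, measured in the GSK PKIS kinase inhibitor set screen.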

Chain of Serine/threonine-protein kinase pim-2 (Homo sapiens) (Q9P1W9 whole entry, looked up): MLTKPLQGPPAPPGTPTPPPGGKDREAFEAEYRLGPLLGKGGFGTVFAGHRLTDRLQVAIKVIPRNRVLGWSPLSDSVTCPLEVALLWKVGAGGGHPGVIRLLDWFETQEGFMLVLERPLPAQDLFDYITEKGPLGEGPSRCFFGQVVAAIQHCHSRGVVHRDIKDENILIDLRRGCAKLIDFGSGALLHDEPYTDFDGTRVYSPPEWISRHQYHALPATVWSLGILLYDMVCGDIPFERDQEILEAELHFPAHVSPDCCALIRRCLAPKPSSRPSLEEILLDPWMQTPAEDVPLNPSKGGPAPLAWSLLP
Chain of PAS domain-containing serine/threonine-protein kinase (Homo sapiens) (Q96RG2 whole entry, the tested form may be a part): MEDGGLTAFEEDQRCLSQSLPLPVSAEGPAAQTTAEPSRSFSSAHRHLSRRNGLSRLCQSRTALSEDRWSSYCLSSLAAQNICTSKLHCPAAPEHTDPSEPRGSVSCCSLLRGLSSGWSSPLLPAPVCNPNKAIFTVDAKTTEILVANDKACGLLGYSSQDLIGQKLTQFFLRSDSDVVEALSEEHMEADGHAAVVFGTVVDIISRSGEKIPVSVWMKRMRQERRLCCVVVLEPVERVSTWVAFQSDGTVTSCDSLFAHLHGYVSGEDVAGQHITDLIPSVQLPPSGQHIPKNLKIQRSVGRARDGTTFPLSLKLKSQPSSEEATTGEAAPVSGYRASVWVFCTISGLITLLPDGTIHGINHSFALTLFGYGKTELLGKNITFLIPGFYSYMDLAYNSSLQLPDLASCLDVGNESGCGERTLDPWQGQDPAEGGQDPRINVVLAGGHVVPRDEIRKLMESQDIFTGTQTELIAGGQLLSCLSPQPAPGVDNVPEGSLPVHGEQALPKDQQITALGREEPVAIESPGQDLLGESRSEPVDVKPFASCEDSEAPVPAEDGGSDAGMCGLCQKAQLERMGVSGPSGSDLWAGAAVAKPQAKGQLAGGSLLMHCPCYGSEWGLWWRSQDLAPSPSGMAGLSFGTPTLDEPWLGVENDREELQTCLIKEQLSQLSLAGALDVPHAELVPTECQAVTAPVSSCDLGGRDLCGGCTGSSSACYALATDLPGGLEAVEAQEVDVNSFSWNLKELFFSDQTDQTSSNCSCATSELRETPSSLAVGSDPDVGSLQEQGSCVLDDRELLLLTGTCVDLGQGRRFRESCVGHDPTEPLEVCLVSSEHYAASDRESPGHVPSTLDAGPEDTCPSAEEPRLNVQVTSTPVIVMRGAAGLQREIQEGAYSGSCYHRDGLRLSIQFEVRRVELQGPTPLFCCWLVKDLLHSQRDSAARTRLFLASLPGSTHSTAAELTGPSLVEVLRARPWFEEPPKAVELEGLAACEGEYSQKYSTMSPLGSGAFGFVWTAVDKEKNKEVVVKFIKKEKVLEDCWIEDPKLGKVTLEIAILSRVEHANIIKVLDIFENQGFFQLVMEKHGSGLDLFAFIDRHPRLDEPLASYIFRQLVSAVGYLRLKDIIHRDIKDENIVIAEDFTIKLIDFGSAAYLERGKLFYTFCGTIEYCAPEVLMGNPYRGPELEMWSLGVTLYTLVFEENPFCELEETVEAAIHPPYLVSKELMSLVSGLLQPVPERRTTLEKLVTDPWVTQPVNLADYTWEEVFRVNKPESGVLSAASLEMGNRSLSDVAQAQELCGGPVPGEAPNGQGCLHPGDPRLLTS
Chain of Phosphorylase b kinase gamma catalytic chain, skeletal muscle/heart isoform (Homo sapiens) (Q16816 whole entry, looked up, canonical isoform): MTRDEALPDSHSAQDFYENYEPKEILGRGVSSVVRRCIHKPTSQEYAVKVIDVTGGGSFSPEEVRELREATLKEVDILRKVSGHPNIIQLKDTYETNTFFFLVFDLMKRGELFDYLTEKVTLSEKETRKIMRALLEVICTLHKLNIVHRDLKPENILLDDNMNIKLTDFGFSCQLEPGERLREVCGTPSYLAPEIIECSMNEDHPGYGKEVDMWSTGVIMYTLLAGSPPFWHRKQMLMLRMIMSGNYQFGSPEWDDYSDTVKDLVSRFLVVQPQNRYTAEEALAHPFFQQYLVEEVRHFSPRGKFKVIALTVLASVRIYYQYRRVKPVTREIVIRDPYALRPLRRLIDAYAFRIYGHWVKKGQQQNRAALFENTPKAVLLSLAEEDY
Chain of Serine/threonine-protein kinase MARK2 (Homo sapiens) (Q7KZI7 whole entry, the tested form may be a part): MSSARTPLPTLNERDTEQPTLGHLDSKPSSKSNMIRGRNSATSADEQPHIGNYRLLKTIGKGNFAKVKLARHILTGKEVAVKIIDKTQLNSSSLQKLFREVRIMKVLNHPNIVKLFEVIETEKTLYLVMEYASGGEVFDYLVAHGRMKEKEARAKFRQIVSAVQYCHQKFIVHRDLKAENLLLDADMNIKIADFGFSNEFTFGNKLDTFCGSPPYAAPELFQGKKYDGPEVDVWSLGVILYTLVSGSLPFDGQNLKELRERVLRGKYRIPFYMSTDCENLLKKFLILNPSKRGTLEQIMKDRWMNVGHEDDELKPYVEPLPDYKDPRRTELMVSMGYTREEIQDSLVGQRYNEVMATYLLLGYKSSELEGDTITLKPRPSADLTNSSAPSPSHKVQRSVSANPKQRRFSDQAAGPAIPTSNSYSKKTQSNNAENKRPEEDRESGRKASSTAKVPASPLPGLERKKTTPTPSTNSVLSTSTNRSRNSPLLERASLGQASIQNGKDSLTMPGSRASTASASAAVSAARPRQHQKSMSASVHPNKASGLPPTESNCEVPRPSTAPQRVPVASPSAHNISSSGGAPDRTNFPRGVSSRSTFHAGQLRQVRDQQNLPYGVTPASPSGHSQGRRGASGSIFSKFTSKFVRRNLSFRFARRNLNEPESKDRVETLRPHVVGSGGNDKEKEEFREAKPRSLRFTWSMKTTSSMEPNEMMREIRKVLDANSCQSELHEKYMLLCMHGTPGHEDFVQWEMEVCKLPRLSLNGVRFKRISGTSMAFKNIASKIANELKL
Chain of Serine/threonine-protein kinase pim-1 (Homo sapiens) (P11309 whole entry, looked up): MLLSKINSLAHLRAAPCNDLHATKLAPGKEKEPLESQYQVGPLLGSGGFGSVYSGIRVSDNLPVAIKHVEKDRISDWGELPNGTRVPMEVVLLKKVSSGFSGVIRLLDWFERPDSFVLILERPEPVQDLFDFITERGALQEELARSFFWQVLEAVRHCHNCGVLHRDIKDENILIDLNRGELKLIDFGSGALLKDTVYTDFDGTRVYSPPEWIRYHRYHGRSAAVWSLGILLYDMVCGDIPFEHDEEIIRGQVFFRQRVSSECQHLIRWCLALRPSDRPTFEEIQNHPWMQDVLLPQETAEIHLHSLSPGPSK

The inhibition is the drop in the measured response relative to a control, in per cent. `NCc1ccc(-n2c(-c3nonc3N)nc3cnccc32)cc1`: the inhibition in assay [1] came to 23.4%; in assay [2], 0%; in assay [3], 2.53%; in assay [4] it was 7.71%; in assay [5] it was 16%; in assay [6] it was 6.79%. The inhibition in assay [7] is 4.79%; in [8] it was 34.4%; in [9] it was 82.8%; in assay [10] it was 8.18%.

Consider `FC(F)(F)c1cccc(Nc2nccc(-c3cnn4nc(-c5ccccc5)ccc34)n2)c1`, for which the inhibition in assay [1] was determined as 0.61%; in assay [2], 0.34%; in assay [3], 0.28%; in assay [4], 3.06%; in assay [5], 6.39%; in [6], 2.99%. The inhibition in assay [7] was 2.77%; in assay [8], 0.96%; in [9], -0.68%; in [10] it was 0.77%.

In the case of `CCC(=O)Nc1ccc(C)c(-c2ccc(C(=O)NCC3CC3)cc2)c1`, the inhibition was 1.92% in [1]; -0.16% in assay [2]; -0.9% in assay [3]; 1.26% in assay [4]; 4.36% in assay [5]; 2.68% in [6]. Further, the inhibition in assay [7] was 2.43%; in assay [8] it was 1.37%; in assay [9], 1.55%; in assay [10] it was -2.01%.

Consider `Fc1ccc(-c2ncn(C3CCNCC3)c2-c2ccnc(Oc3ccc(Oc4ccccc4)cc3)n2)cc1`, for which the inhibition in assay [1] was 4.07%; in assay [2], -2.03%; in [3], -0.39%; in assay [4] it was 0.96%; in assay [5] it was -5.23%; in assay [6], 5.51%. Moreover, the inhibition in assay [7] is 6.26%; in assay [8], 0.09%; in assay [9], 0.87%; in assay [10], -0.33%.

Consider `O=C1Nc2ccccc2/C1=C/Nc1ccc(-n2cncn2)cc1`, for which the inhibition in [1] amounted to 10.2%; in assay [2], 0.03%; in assay [3], 1.73%; in assay [4], 9.39%; in assay [5], 33.6%; in assay [6], 5.95%. The inhibition was 18.7% in [7], 0.85% in assay [8], 0.68% in [9] and 0.56% in assay [10].

As to `Clc1ccc(CNc2nccc(-c3cnn4ncccc34)n2)cc1`, the inhibition in assay [1] is 2.93%; in [2], 0.92%; in assay [3], 1.97%; in assay [4], -0.23%; in assay [5] it was 5.35%; in assay [6], 2.58%. Further, the inhibition in [7] was 2.28%; in [8], 1.63%; in [9] it was 3.93%; in [10], -0.52%.

As to `CNC(=O)c1cncc(/C=C/c2c(C)cccc2C)c1`, the inhibition in assay [1] is 0.9%; in assay [2], 1.4%; in assay [3], 0.92%; in assay [4] it was 0.1%; in [5], -0.59%; in assay [6], 2.11%. Also, the inhibition was 0.8% in assay [7], 0.92% in assay [8], 1.36% in [9] and -4.04% in [10].

For the compound `CS(=O)(=O)CCNCc1cc(-c2cc3c(Nc4ccc(OCc5cccc(F)c5)c(Cl)c4)ncnc3s2)cs1`, the inhibition in assay [1] was 0.65%; in assay [2], -1.66%; in assay [3], -1.38%; in assay [4] it was 1.42%; in [5], 3.57%; in [6], 3.77%. Also, the inhibition is 4.76% in assay [7], 1.41% in assay [8], 2.26% in assay [9] and -0.84% in assay [10].

For `O=C(Nc1n[nH]c2nc(-c3ccco3)ccc12)C1CC1`, the inhibition in assay [1] is 0.11%; in [2] it was 0.36%; in assay [3] it was -0.43%; in [4], 1.05%; in [5], 3.2%; in assay [6] it was 0.75%. In addition, the inhibition in assay [7] is -0.31%; in assay [8], 1.36%; in assay [9] it was 0.54%; in assay [10], 0.1%.

`COc1cc2ncn(-c3cc(OCc4cccs4)c(C(N)=O)s3)c2cc1OC`: the inhibition in [1] was 2.32%; in [2] it was 2.13%; in [3], 6.7%; in assay [4], 3.47%; in assay [5] it was 6.14%; in [6] it was 3.82%. Also, the inhibition is 10.1% in assay [7], 0.81% in [8], 2.01% in assay [9] and -2.64% in assay [10].

Turning to `CCc1cccc(CC)c1/C=C/c1cncc(C(=O)NC)c1`, the inhibition in assay [1] is 1.59%; in assay [2], 0.55%; in [3], -0.71%; in [4], 0.98%; in [5], 3.16%; in assay [6], 3.56%. In addition, the inhibition was 0.53% in assay [7], 1.04% in assay [8], 1.26% in [9] and -0.07% in assay [10].

On to `NS(=O)(=O)c1ccc(N/N=C2\C(=O)Nc3ccc(C(=O)NCCCn4ccnc4)cc32)cc1`, for which the inhibition in assay [1] turned out to be 9.93%; in assay [2] it was 0.17%; in assay [3], 2.55%; in [4], 9.94%; in assay [5], 25.8%; in assay [6], 3.91%. For the same compound, the inhibition in [7] came out at 10%; in assay [8] it was 2.53%; in assay [9] it was 15.6%; in assay [10], 0.82%.

In the case of `C[C@@H](Oc1cc(-n2cnc3ccc(OC4CCN(C)CC4)cc32)sc1C(N)=O)c1ccccc1Cl`, the inhibition in [1] is 9.93%; in assay [2] it was -0.56%; in [3], 0.38%; in assay [4] it was 2.08%; in assay [5], 5.16%; in assay [6], 5.55%. Besides, the inhibition in assay [7] is 4.86%; in assay [8] it was 16.1%; in assay [9] it was 65.3%; in [10], -4.35%.

Regarding `C[C@@H](Oc1cc(-n2cnc3ccc(OCC4CCN(C)CC4)cc32)sc1C(N)=O)c1ccccc1Cl`, the inhibition in assay [1] is 19.7%; in assay [2], -0.74%; in [3], 3.45%; in assay [4] it was 2.43%; in assay [5], 10.2%; in assay [6], 8.59%. Besides, the inhibition in assay [7] is 9.94%; in assay [8], 18.5%; in assay [9], 70%; in [10], 0.64%.
